Assay outcomes from PubChem BioAssay.
ssDAF-12 act – S. stercoralis DAF-12 activation, primary screen. HEK293 ssDAF-12/GRIP1 lit1-tk-luc reporter, luminescence; % of 3 µM dafachronic acid response. AID 652126. activation, % at 6.8 µM. 370,000 compounds, 1% hits;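 active means activation above the mean over all tested compounds plus 3 SD, cut at about 0.9% in these data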;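 further: 0% = DMSO-only wells and 100% = 3 µM delta7-dafachronic acid wells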
DAX1 inh-1 – inhibitors of human orphan nuclear receptor DAX1 (NR0B1). 340,000 compounds, 0.99% hits. inhibition, % at 6.75 µM. HEK293 Gal4-DAX1 luciferase reporter, luminescence;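 active means inhibition above the mean over all tested compounds plus 3 SD, cut at about 4.2% in these data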;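 further: 0% = DAX1-transfected cells with DMSO and 100% = empty-vector control cells with DMSO; inhibition shows as a rise in luminescence from relieved DAX1 repression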
Target sequence (P51843 207-470 limits assumed): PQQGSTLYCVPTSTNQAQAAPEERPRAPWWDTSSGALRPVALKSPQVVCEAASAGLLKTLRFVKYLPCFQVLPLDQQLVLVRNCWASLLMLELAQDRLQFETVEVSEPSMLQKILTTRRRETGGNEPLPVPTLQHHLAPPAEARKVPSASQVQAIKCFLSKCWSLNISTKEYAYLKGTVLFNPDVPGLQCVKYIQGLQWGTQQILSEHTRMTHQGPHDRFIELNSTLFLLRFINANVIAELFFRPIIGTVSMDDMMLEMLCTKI
SMARCA2 act – SMARCA2 function activation, primary screen. 370,000 compounds, 1% hits. activation, % at 9.1 µM. MG213 cells, MMTV-luciferase reporter, dexamethasone, overnight; in the data active means activation above about 7.8%;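 further: 0% = vehicle wells and 100% = reference activator wells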
hgDAF12 agonist – agonists of H. glycines DAF-12 nuclear receptor | HEK293 GAL4-hgDAF12 UAS-luciferase reporter, agonist luminescence; normalized to butyrate control | activation, % at 6.8 µM | 370,000 compounds, 1.8% hits | AID 687014;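 active means activation above a cutoff set at the mean of all screened compounds plus 3 SD, cut at about 10% in these data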;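 further: 0% = DMSO wells and 100% = sodium butyrate wells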
DAX1 inh-2 – inhibitors of DAX1 repression of SF-1 activated StAR promoter; inhibition, % at 6.8 µM; 370,000 compounds, 1.1% hits; AID 652010; HEK293T StAR-luciferase reporter, SF-1/DAX-1 repression relief;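 active means inhibition above the mean over all tested compounds plus 3 SD, cut at about 3.6% in these data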;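 further: 0% = DAX-1 cells with DMSO and 100% = cells lacking DAX-1 with DMSO; higher inhibition means more luminescence from relief of DAX-1 repression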
hcDAF-12 act – activates DAF-12 receptor from parasite H. contortus | HEK293 hcDAF-12 lit1-tk-luc reporter, luminescence; 0% DMSO, 100% Δ7-dafachronic acid | activation, % at 6.8 µM | 370,000 compounds, 1.4% hits;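 active means activation above the mean of all tested compounds plus 3 SD, cut at about 5.5% in these data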;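 further: 100% = response to 3 µM Δ7-dafachronic acid high control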
SMARCA2 conf – SMARCA2 activation, confirmation screen. shares compounds with SMARCA2 act. MG213 cells, MMTV-luciferase with dexamethasone, luminescence, overnight; MG213 cells expressing E1A, Rb sequestered; DMSO wells 0%, reference activator 100%. activation, % at 9.1 µM. 3,500 compounds, 30% hits;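 active means activation above its plate's cutoff, the mean activation of tested wells plus 3 SD, cut at about 7.9% in these data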
GAL4-VP16 Luc – GAL4-VP16 reporter activation counter-screen; shares compounds with SMARCA2 act; HEK293 GAL4-VP16 pG5luc reporter, luciferase luminescence; scaled: DMSO wells 0%, SAHA wells 100%; activation, % at 9.1 µM; 3,500 compounds, 41% hits;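 active means activation above the solvent-only control well mean plus 3 SD, averaged across control plates, cut at about 5.2% in these data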
An asterisk follows results filed as active; / = not tested or not shown. Rows were chosen to be rich in hits. Some 4.8% of all compounds tested hit in one or more screens of this group.

SMILES	ssDAF-12 act	DAX1 inh-1	SMARCA2 act	hgDAF12 agonist	DAX1 inh-2	hcDAF-12 act	SMARCA2 conf	GAL4-VP16 Luc
CCc1ccc(S(=O)(=O)NCCc2cn3cccc(C)c3n2)s1	2.2*	-1	8.1*	4	1	5	0	0
CCN(CC)S(=O)(=O)c1ccc(C(=O)NCCOC(=O)c2ccc(F)cc2F)cc1	-1	0	1	5	0	0	/	/
Fc1ccccc1/C=N/Nc1ncnc2nc[nH]c12	-1	2	9.6*	1	3.8*	-1	17*	5.8*
CCN(CC)c1nc2c(c(=O)[nH]c(=O)n2C)n1CCOc1ccccc1	-1	0	-4	-2	0	-3	/	/
Cc1cc(C)nc(Sc2nc(Cl)nc(N(c3ccccc3)c3ccccc3)n2)n1	0	-1	8.3*	-4	0	1	9.2*	1
COCc1nnc(NC(=O)c2sc3ccccc3c2Cl)s1	-1	-1	9.8*	3	1	2	17*	7.5*
COc1cc(C)ccc1OCCCOc1ccccc1Cl	0	3	9.5*	9	1	1	13*	8.9*
Cc1cccc(C)c1NC(=O)CN1C(=O)C2CC=CCC2C1=O (centres undefined)	-2	0	3	0	-1	1	/	/
COc1cc2nc(N(C)C)nc(N)c2cc1OC	-1	0	13*	3	0	1	28*	0
COC(=O)c1cc2c(c3c4cc(C)ccc4n(S(=O)(=O)c4ccc(C)cc4)c13)C(=O)N(Cc1ccc(N(C)C)cc1)C2	-1	/	2	0	2	1	/	/
CC(NC(=S)NCCN1CCOCC1)C12CC3CC(CC(C3)C1)C2 (centres undefined)	0	/	0	-3	0	-2	/	/
O=C(Nc1ccc(N2CCOCC2)cc1)c1ccc([N+](=O)[O-])o1	1	1	15*	8	-1	2	18*	7.3*
Cc1cc(-c2ccc(F)cc2)nc2cc(C(N)=O)nn12	-1	0	-2	1	-1	-3	/	/
O=C(COC(=O)Cc1ccccc1F)Nc1ccc(SC(F)F)cc1	-1	0	6	4	0	0	/	/
CCCCC(=O)N(C)c1c(CC)nc2c(OCCC)cccn12	-1	/	-4	-3	1	0	/	/
COCCNc1nc2cc(-c3ccc(C)cc3)sc2c(=O)n1C	1.0*	/	9.0*	12*	3.8*	3	8.8*	14*
Cc1cccc(NC(=O)/C=C/c2cccs2)n1	0	1	12*	13*	3	6.2*	8.2*	7.9*
CCCCOc1ccc(Cc2c(Cl)nc(SC)nc2N2CCOCC2)cc1	-2	-1	0	0	0	-1	/	/
Cc1ccc(S(=O)(=O)N2C[C@H]3C(=O)C[C@@H]4C(=O)N(c5ccccc5)C(=O)[C@@H]4[C@@H]3C[C@H]2c2cccs2)cc1	-1	/	2	1	0	1	/	/
CN(C)S(=O)(=O)c1ccc(NC(=O)CN2CCCc3ccccc32)cc1	1	-1	-2	0	1	2	/	/
O=C(c1ccc(Cl)c(Cl)c1)c1cnc(Nc2ccccc2)s1	-1	-1	5	2	-1	0	/	/
CCOC(=O)c1ccc(CNCc2ccc(C)cc2)cc1	-1	0	9.1*	2	0	1	-2	0
